# Source: PubChem BioAssay (NCATS)
# Several values for one entry are separate records, joined by “and”; a condition that tells them apart may be missing. Equal entries are not always repeated. Results filed as inconclusive are left out. Where a call stands in place of a potency, no number is given. Activity calls are given as the source filed them. Unless noted, calls come from the whole dose curve.
# How the values were obtained:
# [1] = biological target: Glucocorticoid receptor (Homo sapiens) (UniProt P04150); test: qHTS assay for small molecule agonists of glucocorticoid receptor signaling (AID 588532; active = well fitted curve in the direction sought with a large enough effect in the signal ratio, with a control signal flat; the % refers to the signal ratio); conditions: HeLa MMTV-bla, beta-lactamase ratio, agonist, 18 h; stronger effect = higher value; percent of dexamethasone control, DMSO zero
# Sequence of Glucocorticoid receptor (Homo sapiens) (P04150 whole entry, looked up): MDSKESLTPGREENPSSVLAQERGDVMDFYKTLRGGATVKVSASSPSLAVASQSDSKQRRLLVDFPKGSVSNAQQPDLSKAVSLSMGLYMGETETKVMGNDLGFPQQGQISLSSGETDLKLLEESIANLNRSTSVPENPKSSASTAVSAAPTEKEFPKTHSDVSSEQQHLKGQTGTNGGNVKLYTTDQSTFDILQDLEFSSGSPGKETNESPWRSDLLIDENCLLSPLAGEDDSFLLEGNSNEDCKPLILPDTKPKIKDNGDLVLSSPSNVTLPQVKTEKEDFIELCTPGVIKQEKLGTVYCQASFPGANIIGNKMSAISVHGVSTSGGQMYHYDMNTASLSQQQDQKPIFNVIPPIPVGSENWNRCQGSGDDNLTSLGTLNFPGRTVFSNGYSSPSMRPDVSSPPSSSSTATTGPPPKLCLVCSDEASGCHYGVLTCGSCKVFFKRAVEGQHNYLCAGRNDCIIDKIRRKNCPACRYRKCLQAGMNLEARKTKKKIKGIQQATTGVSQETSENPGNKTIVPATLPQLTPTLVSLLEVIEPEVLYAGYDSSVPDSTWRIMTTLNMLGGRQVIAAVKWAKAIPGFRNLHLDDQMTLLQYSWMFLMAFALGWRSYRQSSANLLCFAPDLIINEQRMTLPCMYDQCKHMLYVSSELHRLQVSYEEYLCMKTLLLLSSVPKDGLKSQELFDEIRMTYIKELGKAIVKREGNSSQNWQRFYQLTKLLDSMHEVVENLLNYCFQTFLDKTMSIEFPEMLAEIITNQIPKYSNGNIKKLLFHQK
# How it was run: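 Agonist-mode qHTS: GRE-driven beta-lactamase in HeLa cells exposed 18 h to titrated compounds (up to 92 uM), then CCF4 ratio read after 2 h at RT; Hill-fitted EC50, efficacy relative to 0.1 uM dexamethasone.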
# [2] = biological target: Glucocorticoid receptor (Homo sapiens) (UniProt P04150); test: qHTS assay for small molecule antagonists of glucocorticoid receptor signaling (AID 588533; active = well fitted inhibition curve with a large enough effect in the signal ratio, with a control signal flat, not every such curve was filed as active; the % refers to the signal ratio;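 note: cells stimulated with 2 nM dexamethasone as agonist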); conditions: HeLa MMTV-bla, GRE beta-lactamase ratio, antagonist mode, 18 h; series mostly up to 76.8 µM
# How it was run: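 Antagonist-mode qHTS: compound titrations added to GRE-bla HeLa cells, then dexamethasone 2 nM final; 18 h, 37 C. CCF4 FRET fluorescence normalized to dexamethasone and DMSO; IC50 from Hill fit.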
# [3] = biological target: Peroxisome proliferator-activated receptor delta (Homo sapiens) (UniProt Q03181); test: qHTS assay for small molecule agonists of peroxisome proliferator-activated receptor delta signaling (AID 588534); conditions: HEK293T PPARdelta-UAS-bla, beta-lactamase ratio, 18 h; series mostly up to 76.7 µM
# Sequence of Peroxisome proliferator-activated receptor delta (Homo sapiens) (Q03181 whole entry, looked up): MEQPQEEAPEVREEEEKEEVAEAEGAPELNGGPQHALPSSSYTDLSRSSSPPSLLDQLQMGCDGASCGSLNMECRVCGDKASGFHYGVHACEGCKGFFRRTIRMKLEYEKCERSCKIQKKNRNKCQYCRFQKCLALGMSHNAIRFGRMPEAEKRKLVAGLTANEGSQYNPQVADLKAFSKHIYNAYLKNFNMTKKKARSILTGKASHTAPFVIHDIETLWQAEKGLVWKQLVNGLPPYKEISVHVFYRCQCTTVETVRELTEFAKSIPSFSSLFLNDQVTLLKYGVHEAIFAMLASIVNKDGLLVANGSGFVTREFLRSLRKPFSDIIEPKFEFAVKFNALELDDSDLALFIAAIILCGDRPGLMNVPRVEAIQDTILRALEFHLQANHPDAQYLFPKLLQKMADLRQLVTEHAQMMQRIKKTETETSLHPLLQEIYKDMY
# How it was run: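 Agonist-mode qHTS; reporter cells, 5 hrs 37 C pre-incubation; compound titration, 18 hrs 37 C; CCF4 dye, 2 hrs RT; fluorescence read. EC50/efficacy via Hill fit.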
# [4] = qHTS assay for small molecule antagonists of peroxisome proliferator-activated receptor delta signaling (AID 588535; active = well fitted inhibition curve with a large enough effect in the signal ratio, with a control signal flat, not every such curve was filed as active; the % refers to the signal ratio;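 for max response: cells co-treated with a PPAR-delta agonist as stimulator during compound exposure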); conditions: HEK293T PPARd-UAS-bla, beta-lactamase FRET ratio, 18 h; 460 nm channel
# How it was run: (§1)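 Titrations were run on PPAR-delta-UAS-bla HEK293T cells in charcoal/dextran-stripped serum, incubated 18 h at 37 C. CCF4 fluorescence (460/530 nm) after 2 h RT; Hill equation yields IC50 and maximal response.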
# [5] = biological target: Peroxisome proliferator-activated receptor delta (Homo sapiens) (UniProt Q03181); test: as above; conditions: HEK293T PPARd-UAS-bla, beta-lactamase FRET ratio, 18 h; series mostly up to 76.7 µM
# How it was run: as §1
# [6] = biological target: Peroxisome proliferator-activated receptor gamma (Homo sapiens) (UniProt P37231); test: qHTS assay for small molecule agonists of peroxisome proliferator-activated receptor gamma signaling (AID 588536; active = well fitted curve in the direction sought with a large enough effect in the signal ratio, with a control signal flat, not every such curve was filed as active; the % refers to the signal ratio); conditions: HEK293 PPARg-UAS-bla, beta-lactamase ratio, 16 h, percent of rosiglitazone response, DMSO as zero; series mostly up to 76.7 µM
# Sequence of Peroxisome proliferator-activated receptor gamma (Homo sapiens) (P37231 whole entry, looked up): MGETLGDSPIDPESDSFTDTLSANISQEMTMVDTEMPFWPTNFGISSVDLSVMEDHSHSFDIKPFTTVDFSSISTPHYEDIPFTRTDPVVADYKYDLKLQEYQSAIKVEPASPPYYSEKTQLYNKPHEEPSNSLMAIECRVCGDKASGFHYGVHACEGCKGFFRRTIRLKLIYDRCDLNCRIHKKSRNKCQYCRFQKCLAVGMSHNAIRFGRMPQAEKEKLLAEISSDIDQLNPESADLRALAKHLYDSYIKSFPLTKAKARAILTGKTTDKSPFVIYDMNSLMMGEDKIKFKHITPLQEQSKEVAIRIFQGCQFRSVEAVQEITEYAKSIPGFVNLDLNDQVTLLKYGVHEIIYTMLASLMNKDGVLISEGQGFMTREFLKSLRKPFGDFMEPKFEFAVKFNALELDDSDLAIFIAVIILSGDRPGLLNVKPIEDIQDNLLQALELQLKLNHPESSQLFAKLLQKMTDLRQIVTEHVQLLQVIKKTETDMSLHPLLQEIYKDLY
# How it was run: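 Compound treatment: 16 h, 37 C, HEK293 GeneBLAzer cells. Detection: CCF4, 2 h RT. Values: Hill-fit EC50, efficacy as % of 2 uM rosiglitazone.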
# [7] = biological target: Androgen receptor (Homo sapiens) (UniProt P10275); test: qHTS assay for small molecule agonists of androgen receptor signaling (AID 588515; active = well fitted curve in the direction sought with a large enough effect in the signal ratio, with a control signal flat; the % refers to the signal ratio); conditions: AR-UAS-bla HEK293, beta-lactamase ratio, agonist 16 h; stronger effect = higher value
# Sequence of Androgen receptor (Homo sapiens) (P10275 whole entry, looked up): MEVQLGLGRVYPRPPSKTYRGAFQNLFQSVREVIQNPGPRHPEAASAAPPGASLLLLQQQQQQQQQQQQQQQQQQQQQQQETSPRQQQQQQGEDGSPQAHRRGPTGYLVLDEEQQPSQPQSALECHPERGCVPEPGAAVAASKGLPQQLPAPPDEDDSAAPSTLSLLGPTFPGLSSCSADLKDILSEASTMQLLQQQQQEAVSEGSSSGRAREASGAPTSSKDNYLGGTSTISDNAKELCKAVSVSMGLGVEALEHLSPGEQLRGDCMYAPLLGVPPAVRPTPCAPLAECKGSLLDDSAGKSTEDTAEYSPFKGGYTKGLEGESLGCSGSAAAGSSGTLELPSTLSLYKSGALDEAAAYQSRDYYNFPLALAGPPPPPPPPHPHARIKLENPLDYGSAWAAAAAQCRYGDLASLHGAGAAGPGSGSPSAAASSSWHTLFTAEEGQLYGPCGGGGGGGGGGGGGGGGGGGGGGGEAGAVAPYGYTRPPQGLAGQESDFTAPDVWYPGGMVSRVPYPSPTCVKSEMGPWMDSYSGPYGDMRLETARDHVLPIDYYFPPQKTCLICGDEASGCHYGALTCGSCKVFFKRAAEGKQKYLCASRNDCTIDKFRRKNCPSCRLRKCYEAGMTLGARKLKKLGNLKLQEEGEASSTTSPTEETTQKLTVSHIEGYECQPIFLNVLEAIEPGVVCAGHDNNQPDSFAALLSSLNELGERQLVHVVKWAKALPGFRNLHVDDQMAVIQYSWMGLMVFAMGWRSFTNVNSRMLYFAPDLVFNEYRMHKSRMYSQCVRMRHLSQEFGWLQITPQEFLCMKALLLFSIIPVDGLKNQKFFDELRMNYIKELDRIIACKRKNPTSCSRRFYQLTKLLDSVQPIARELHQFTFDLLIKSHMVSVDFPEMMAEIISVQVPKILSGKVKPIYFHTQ
# How it was run: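 Stimulation of an AR-responsive β-lactamase reporter in GripTite HEK293 cells was measured after 16 h compound exposure at 37 °C, via CCF4 fluorescence after 2 h RT. EC50 from Hill fits, normalized to R1881 at 30 nM.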
# [8] = biological target: Androgen receptor (Homo sapiens) (UniProt P10275); test: qHTS assay for small molecule antagonists of androgen receptor signaling (AID 588516; active = well fitted curve in the direction sought with a large enough effect in the signal ratio, with a control signal flat, not every such curve was filed as active; the % refers to the signal ratio); conditions: AR-UAS-bla HEK293, beta-lactamase ratio, antagonist mode, 16 h; series mostly up to 76.8 µM
# How it was run: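 AR-UAS-bla GripTite HEK 293 cells (2000/well) treated with compound titrations plus 10 nM R1881 for 16 h at 37C. Beta-lactamase read by CCF4 FRET (460/530 nm); IC50 from Hill fits, normalized to R1881 and DMSO control wells.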
# [9] = biological target: Bile acid receptor (Homo sapiens) (UniProt Q96RI1); test: qHTS assay for small molecule antagonists of farnesoid X receptor signaling (AID 588526); conditions: HEK293T FXR-UAS-bla, beta-lactamase ratio, antagonist mode; series mostly up to 76.7 µM
# Sequence of Bile acid receptor (Homo sapiens) (Q96RI1 whole entry, looked up): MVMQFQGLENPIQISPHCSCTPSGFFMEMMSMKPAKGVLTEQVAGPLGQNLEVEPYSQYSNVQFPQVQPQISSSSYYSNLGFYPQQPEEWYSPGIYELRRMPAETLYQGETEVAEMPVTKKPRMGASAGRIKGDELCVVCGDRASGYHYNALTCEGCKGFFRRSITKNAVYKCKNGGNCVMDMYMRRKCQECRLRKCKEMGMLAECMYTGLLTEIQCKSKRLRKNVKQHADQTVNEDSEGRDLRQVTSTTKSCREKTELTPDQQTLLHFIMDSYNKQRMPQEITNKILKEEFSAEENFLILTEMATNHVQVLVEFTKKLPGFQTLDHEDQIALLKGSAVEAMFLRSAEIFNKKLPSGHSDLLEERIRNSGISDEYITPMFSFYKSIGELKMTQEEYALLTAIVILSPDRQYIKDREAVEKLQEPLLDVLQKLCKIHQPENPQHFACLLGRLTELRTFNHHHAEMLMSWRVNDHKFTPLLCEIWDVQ
# How it was run: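 Beta-lactamase reporter antagonist mode: HEK293T FXR-UAS-bla cells, titrated compound, CDCA stimulation, 16 h 37 C, CCF4 dye 2 h RT. Data normalized to CDCA 50 uM and DMSO; Hill-fit IC50.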
# [10] = biological target: Bile acid receptor (Homo sapiens) (UniProt Q96RI1); test: qHTS assay for small molecule agonists of farnesoid X receptor signaling (AID 588527); conditions: HEK293T FXR-UAS-bla, beta-lactamase ratio, 16 h; stronger effect = higher value
# How it was run: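 FXR-UAS-bla HEK293T, 10% dialyzed FBS; cpds up to 92 uM titration, 16 h 37 C; CCF4 dye 2 h RT; fluorescence. Normalized to chenodeoxycholic acid 100 uM (100%) and DMSO (0%); Hill fit gives EC50, efficacy.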
structure (smiles),measurement,setting,value
O=[N+]([O-])c1ccccc1,activation,[1],-2.43% (inactive) and 5.7% (inactive)
same,Potency,[2],inactive
same,outcome,[3],inactive
same,max response,[4],3.64%
same,outcome,[5],inactive
same,outcome,[6],inactive
CCCCCCCCOC(=O)c1ccccc1C(=O)OCCCCCCCC,activation,[7],20.2% (inactive) and 9.55% (inactive)
same,outcome,[8],inactive
same,Potency,[9],inactive
same,activation,[10],1.69% (inactive)
same,outcome,[3],inactive
same,max response,[4],13.7% and -2.08%
same,outcome,[5],inactive
same,outcome,[6],inactive
ClCC1CO1 (centres undefined),activation,[1],-9.3% (inactive)
same,Potency,[2],inactive
same,outcome,[3],inactive
same,outcome,[6],inactive
O=[N+]([O-])c1ccc(F)c([N+](=O)[O-])c1,activation,[10],-1.56% (inactive)
same,outcome,[6],inactive
Oc1cc(Cl)c(Cl)cc1Cl,outcome,[6],inactive
O=Cc1ccco1,outcome,[3],inactive
C[C@H]1CCC[C@H](O)CCCCCc2cc(O)cc(O)c2C(=O)O1,activation,[1],9.28% (inactive)
same,outcome,[6],inactive
C=CCN=C=S,activation,[10],-2.58% (inactive)
same,outcome,[3],inactive
same,max response,[4],17.5%
same,outcome,[5],inactive
same,outcome,[6],inactive
ClC1C(Cl)C(Cl)C(Cl)C(Cl)C1Cl (centres undefined),Potency,[9],inactive
same,activation,[10],1.57% (inactive) [middle of 4 runs]
same,outcome,[3],inactive
same,outcome,[5],inactive
same,outcome,[6],inactive
COCC(C)N(C(=O)CCl)c1c(C)csc1C (centres undefined),Potency,[9],inactive
same,activation,[10],0.208% (inactive)
same,activation,[1],-2.08% (inactive)
same,Potency,[2],inactive
same,outcome,[3],inactive
O=C(O)c1cc[c]([Hg][Cl])cc1,Potency,[9],inactive
same,activation,[10],1.46% (inactive)
same,activation,[1],5.77% (inactive)
same,Potency,[2],inactive
CCCSP(=O)(OCC)SCCC,activation,[7],-4.11% (inactive)
same,Potency,[9],inactive
same,activation,[10],2.76% (inactive)
same,Potency,[2],inactive
same,outcome,[6],inactive
O=C(NCNC(=O)NC1C(=O)NC(=O)N1CO)NC1C(=O)NC(=O)N1CO (centres undefined),activation,[7],0.237% (inactive)
same,Potency,[9],inactive
same,activation,[10],1.1% (inactive)
same,activation,[1],-2.2% (inactive)
same,Potency,[2],inactive
same,outcome,[3],inactive
same,max response,[4],13.7%
same,outcome,[5],inactive
same,outcome,[6],inactive
ClC=C(Cl)Cl,Potency,[9],inactive
same,activation,[10],-1.52% (inactive) and -2.36% (inactive)
same,outcome,[3],inactive
same,max response,[4],-19.2% and 28.8%
same,outcome,[5],inactive
same,outcome,[6],inactive
O=C(O)C(Cl)(Cl)Cl,outcome,[3],inactive
same,max response,[4],-10%
same,outcome,[5],inactive
same,outcome,[6],inactive
O=C1C=CC(=O)C=C1,outcome,[6],inactive
O=c1[nH]c(=O)n(Cl)c(=O)n1Cl,activation,[1],26.8% (inactive)
same,Potency,[2],inactive
same,outcome,[6],inactive
O=C1C[C@@H]2OCC=C3CN4CC[C@]56c7ccccc7N1[C@H]5[C@H]2[C@H]3C[C@H]46,outcome,[6],inactive
CCOP(=O)(OCC)O/C(=C/Cl)c1ccc(Cl)cc1Cl,activation,[1],-9.9% (inactive) and -3.21% (inactive)
same,Potency,[2],inactive
same,outcome,[3],inactive
same,max response,[4],-26.4% and 25.5%
same,outcome,[5],inactive
N#CN,activation,[1],-6.37% (inactive)
same,outcome,[3],inactive
same,max response,[4],20.7%
same,outcome,[5],inactive
same,outcome,[6],inactive
O=C1C2CC=CCC2C(=O)N1SC(Cl)(Cl)Cl (centres undefined),outcome,[3],inactive
same,max response,[4],55.5%
same,outcome,[5],inactive
same,outcome,[6],inactive
COC1=CC(=O)O[C@@H](/C=C/c2ccccc2)C1,Potency,[9],inactive
same,activation,[10],-0.876% (inactive)
same,activation,[1],-2.27% (inactive)
same,Potency,[2],inactive
same,outcome,[6],inactive
O=C/C=C/c1ccccc1,activation,[1],3.19% (inactive) and -0.384% (inactive)
same,Potency,[2],inactive
same,outcome,[3],inactive
same,max response,[4],-5.87%
same,outcome,[5],inactive
same,outcome,[6],inactive
CCOC(=O)c1ccccc1C(=O)OCC,activation,[1],-2.44% (inactive) and -3.91% (inactive)
same,Potency,[2],inactive
same,outcome,[3],inactive
same,max response,[4],24.2% and 33.2%
same,outcome,[5],inactive
same,outcome,[6],inactive
CC(C)Nc1ccc(Nc2ccccc2)cc1,activation,[10],3.94% (inactive)
same,outcome,[3],inactive
COc1ccc2c(c1OC)C(=O)OC2C1c2cc3c(cc2CCN1C)OCO3 (centres undefined),activation,[7],-2.23% (inactive)
same,outcome,[8],inactive
same,outcome,[3],inactive
same,outcome,[6],inactive
Clc1ccccc1Cl,Potency,[9],inactive
same,activation,[10],-2.33% (inactive)
same,activation,[1],2.7% (inactive)
same,Potency,[2],inactive
same,outcome,[3],inactive
same,max response,[4],4.84%
same,outcome,[5],inactive
same,outcome,[6],inactive
CC(C)(C)c1cc(O)ccc1O,Potency,[9],inactive
same,activation,[10],0.716% (inactive) and -1.49% (inactive) and 4.72% (inactive)
same,activation,[1],4.46% (inactive) and 3.75% (inactive) and 5.49% (inactive)
same,Potency,[2],inactive
same,outcome,[3],inactive
same,max response,[4],24.1%
same,outcome,[5],inactive
O=C1CCO1,activation,[7],25.6% (inactive)
same,outcome,[8],inactive
same,Potency,[9],inactive
same,activation,[10],0.979% (inactive)
same,activation,[1],-0.359% (inactive)
same,Potency,[2],inactive
same,outcome,[3],inactive
same,max response,[4],13.3%
same,outcome,[5],inactive
same,outcome,[6],inactive
CC(C)CCON=O,activation,[1],-2.48% (inactive)
same,Potency,[2],inactive
same,outcome,[3],inactive
same,max response,[4],8.58%
same,outcome,[5],inactive
same,outcome,[6],inactive
O=CC=O,activation,[7],7.81% (inactive)
same,outcome,[8],inactive
same,activation,[1],-1.86% (inactive)
same,Potency,[2],inactive
same,outcome,[3],inactive
same,outcome,[6],inactive
S=C=S,activation,[1],1.7% (inactive)
same,Potency,[2],inactive
same,outcome,[6],inactive
